PubChem BioAssay (Tox21)
Unmarked numbers belong to inactive results. Inconclusive results are not listed. A call without a number means that no potency is given here. The source made the active and inactive calls. Unless noted, calls come from the whole dose curve; as a rule, active = well fitted curve in the direction sought with a large enough effect in the repeat runs; inconclusive = weak or mixed curves; inactive = no such curve, though single readings can be large; an effect the other way counts as inactive or inconclusive.

How the values were obtained:
[1] = molecular target: Progesterone receptor (Homo sapiens) (UniProt P06401); test: qHTS assay to identify small molecule agonists of the progesterone receptor (PR) signaling pathway (AID 1346784; calls by dose curve; note: nearly all actives have a fitted effect of over 30% in size)
Chain of Progesterone receptor (Homo sapiens) (P06401 whole entry, looked up): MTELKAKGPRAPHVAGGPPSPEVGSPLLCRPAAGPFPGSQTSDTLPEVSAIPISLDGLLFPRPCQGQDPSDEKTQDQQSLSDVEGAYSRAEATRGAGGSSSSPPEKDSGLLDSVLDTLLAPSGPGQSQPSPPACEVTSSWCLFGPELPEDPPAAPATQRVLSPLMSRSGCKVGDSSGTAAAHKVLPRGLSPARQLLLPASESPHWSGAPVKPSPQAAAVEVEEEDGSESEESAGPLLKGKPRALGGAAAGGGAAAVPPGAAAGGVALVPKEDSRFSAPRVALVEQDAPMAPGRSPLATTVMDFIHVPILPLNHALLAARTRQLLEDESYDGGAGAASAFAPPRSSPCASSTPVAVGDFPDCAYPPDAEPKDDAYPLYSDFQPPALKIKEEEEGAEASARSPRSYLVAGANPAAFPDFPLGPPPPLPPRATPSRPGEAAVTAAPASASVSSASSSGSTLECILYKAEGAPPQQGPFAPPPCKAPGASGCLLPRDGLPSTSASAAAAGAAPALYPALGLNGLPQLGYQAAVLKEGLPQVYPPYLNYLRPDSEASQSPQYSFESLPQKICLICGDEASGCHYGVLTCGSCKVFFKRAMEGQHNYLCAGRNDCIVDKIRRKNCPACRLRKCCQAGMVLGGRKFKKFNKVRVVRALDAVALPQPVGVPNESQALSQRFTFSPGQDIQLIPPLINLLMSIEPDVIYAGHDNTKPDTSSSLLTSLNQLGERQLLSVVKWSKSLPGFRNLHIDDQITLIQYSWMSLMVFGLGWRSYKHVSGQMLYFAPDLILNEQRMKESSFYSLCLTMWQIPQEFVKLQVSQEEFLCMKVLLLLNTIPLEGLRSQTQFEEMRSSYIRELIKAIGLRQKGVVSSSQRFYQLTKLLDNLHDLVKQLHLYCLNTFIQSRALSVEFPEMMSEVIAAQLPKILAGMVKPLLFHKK
Procedure, shortened: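 Compounds were tested for PR agonism in HEK 293T cells bearing a beta-lactamase gene under UAS control. Treatment lasted 16 hr at 37C; signal came from fluorescence of a FRET substrate.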

[2] = molecular target: Progesterone receptor (Homo sapiens) (UniProt P06401); test: qHTS assay to identify small molecule antagonists of the progesterone receptor (PR) signaling pathway (AID 1346795; active = well fitted inhibition curve with a large enough effect in the signal ratio in the repeat runs, not every such curve was filed as active; the % refers to the signal ratio)
Procedure, shortened: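 In HEK293T cells bearing the PR-UAS-bla reporter, compound effects on promegestone-driven (1 nM) beta-lactamase expression are assessed after 16 hr using a fluorescent FRET substrate incubated 2 hr at room temperature.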

[3] = qHTS assay to identify small molecule antagonists of the progesterone receptor (PR) signaling pathway - cell viability counter screen (AID 1346798); note: series mostly up to about 92 µM; nearly all actives have a fitted effect of over 50% in size
Procedure, shortened: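 Following a 4 hr attachment, PR-UAS-bla HEK293T cells in charcoal-stripped FBS medium were exposed to compounds with R5020 for 16 hr; CellTiter-Glo was added and luminescence read after 30 min at room temperature.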

[4] = qHTS assay to identify small molecule agonists of the progesterone receptor (PR) signaling pathway - cell viability counter screen (AID 1346799; calls by dose curve; note: nearly all actives have a fitted effect of over 45% in size)
Procedure, shortened: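 Here, 3,000 PR-UAS-bla HEK293T cells per well were treated with compounds for 16 hr after a 6 hr preincubation at 37C and 5% CO2; cell viability is the CellTiter-Glo luminescence signal.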

[5] = qHTS assay to identify small molecule antagonists of the TGF-beta/Smad signaling pathway - cell viability counter screen (AID 1346824); note: nearly all actives have a fitted effect of over 50% in size
Procedure, shortened: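 SBE-bla HEK 293T cells, incubated overnight, then compound plus 0.25 ng/mL TGF-beta1 (stock added) for 5 hr at 37 C. Viability was read in the same wells by CellTiter-Glo luminescence after 30 min at room temperature.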

[6] = qHTS assay to identify small molecule agonists of the TGF-beta/Smad signaling pathway - cell viability counter screen (AID 1346829); note: top concentration of the series differs between compounds; nearly all actives have a fitted effect of over 45% in size
Procedure, shortened: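 In parallel with the Smad reporter read, viability of HEK 293T cells stably carrying SBE-bla is quantified by ATP luminescence following 5 hr compound treatment.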

[7] = qHTS assay to identify small molecule agonists of the TGF-beta/Smad signaling pathway (AID 1346859; active = well fitted activation curve with a large enough effect in the signal ratio in the repeat runs, not every such curve was filed as active; the % refers to the signal ratio; note: series mostly up to about 77 µM)
Procedure, shortened: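 Each well held 4,000 SBE-bla HEK 293T cells incubated overnight before compound addition; 5 hr later the cleavable FRET substrate went on for 2 hr at room temperature, and fluorescence was read at two emissions.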

[8] = molecular target: Thyrotropin-releasing hormone receptor (Homo sapiens) (UniProt P34981); test: qHTS assay to identify small molecule antagonists of the thyrotropin-releasing hormone receptor (TRHR) signaling pathway (AID 1346877; active = well fitted inhibition curve with a large enough effect in the repeat runs, not every such curve was filed as active; note: series mostly up to about 51 µM)
Chain of Thyrotropin-releasing hormone receptor (Homo sapiens) (P34981 whole entry, looked up): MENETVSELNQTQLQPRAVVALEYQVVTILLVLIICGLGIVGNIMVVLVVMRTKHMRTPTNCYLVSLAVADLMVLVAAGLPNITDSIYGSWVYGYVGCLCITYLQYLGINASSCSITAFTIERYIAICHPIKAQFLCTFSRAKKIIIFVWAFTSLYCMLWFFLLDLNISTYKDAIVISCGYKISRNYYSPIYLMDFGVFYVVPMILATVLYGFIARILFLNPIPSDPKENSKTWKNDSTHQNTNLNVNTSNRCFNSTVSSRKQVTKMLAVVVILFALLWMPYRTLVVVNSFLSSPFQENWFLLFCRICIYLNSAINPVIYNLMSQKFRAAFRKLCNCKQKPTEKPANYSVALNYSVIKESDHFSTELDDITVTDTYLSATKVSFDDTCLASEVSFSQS
Procedure, shortened: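 Calcium signal in dye-loaded TRHR/HEK293 cells; compounds added 5 min before TRH (1 nM final); fluorescence monitored 3 min at 1 s steps.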

[9] = molecular target: Thyrotropin-releasing hormone receptor (Homo sapiens) (UniProt P34981); test: qHTS assay to identify small molecule agonists of the thyrotropin-releasing hormone receptor (TRHR) signaling pathway (AID 1346891; calls by dose curve; note: series mostly up to about 58 µM)
Procedure, shortened: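 Screening of agonists relied on calcium signalling in HEK293 cells expressing human TRHR: dye loading 2 h at 37 °C preceded compound addition and a 3-min fluorescence time course.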

[10] = Human pregnane X receptor (PXR) small molecule agonists, qHTS cell viability counter screen (AID 1346977); note: nearly all actives have a fitted effect of over 50% in size
Procedure, shortened: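 Tox21 qHTS format; PXR-Luc HepG2, 2,000/well, charcoal-stripped FBS 5%. Cpd exposure 24hr. Read: CellTiter-Fluor fluorescence, multiplexed with luciferase.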

[11] = Caspase-3/7 induction in HepG2 cells by small molecules, qHTS assay (AID 1346978); note: nearly all actives have a fitted effect of over 15% in size
Procedure, shortened: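 Wild-type HepG2 cells, 2,000/well, settled 5 hr at 37 C and 5% CO2, then compound-treated for 17 hr; caspase-3/7 activity read by luminescent Caspase-Glo 3/7 after 30 min at room temperature.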

[12] = Caspase-3/7 induction in CHO-K1 cells by small molecules, qHTS cell viability counter screen (AID 1346979); note: nearly all actives have a fitted effect of over 35% in size
Procedure, shortened: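 CellTiter-Fluor viability check, qHTS format: wild-type CHO-K1, 16hr compound treatment, 1hr reagent incubation, fluorescence read.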

[13] = Caspase-3/7 induction in CHO-K1 cells by small molecules, qHTS assay (AID 1346980); note: nearly all actives have a fitted effect of over 15% in size
Procedure, shortened: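 Wild-type CHO-K1 cells exposed to compounds for 17hr at 37 C, 5% CO2. Caspase-3/7 activity then measured by Caspase-Glo 3/7 luminescence after 30min at room temperature.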

[14] = Caspase-3/7 induction in HepG2 cells by small molecules, qHTS cell viability counter screen (AID 1346981); note: series mostly up to about 92 µM; nearly all actives have a fitted effect of over 30% in size
Procedure, shortened: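 After a 5-hr attachment period at 37 C and 5% CO2, wild-type HepG2 cells received compounds in DMSO. Sixteen hours later CellTiter-Fluor was dispensed and the fluorescent signal quantified after a further hour.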

[15] = molecular target: Nuclear receptor subfamily 1 group I member 2 (Homo sapiens) (UniProt O75469); test: Human pregnane X receptor (PXR) small molecule agonists, qHTS assay (AID 1346982); note: nearly all actives have a fitted effect of over 35% in size; note: potency is the fitted concentration of half-maximal effect
Chain of Nuclear receptor subfamily 1 group I member 2 (Homo sapiens) (O75469 whole entry, looked up): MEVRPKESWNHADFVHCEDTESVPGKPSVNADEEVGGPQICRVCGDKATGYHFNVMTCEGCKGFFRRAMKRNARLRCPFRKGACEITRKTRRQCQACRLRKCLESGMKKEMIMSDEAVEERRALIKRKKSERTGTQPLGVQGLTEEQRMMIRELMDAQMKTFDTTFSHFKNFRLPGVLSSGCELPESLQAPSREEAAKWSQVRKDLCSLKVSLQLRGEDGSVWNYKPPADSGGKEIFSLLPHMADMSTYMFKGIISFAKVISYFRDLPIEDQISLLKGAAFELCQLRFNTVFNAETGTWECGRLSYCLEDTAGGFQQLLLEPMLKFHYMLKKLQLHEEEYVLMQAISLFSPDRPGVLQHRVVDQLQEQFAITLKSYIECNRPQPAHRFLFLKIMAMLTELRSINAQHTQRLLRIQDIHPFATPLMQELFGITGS
Procedure, shortened: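 Tox21 qHTS; PXR-Luc HepG2; compounds pinned from DMSO; 24 hr, 37 C; ONE-Glo luciferase detection, 30 min room temperature.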

[16] = molecular target: Cytochrome P450 2D6 (Homo sapiens) (UniProt P10635); test: Cytochrome P450 Family 2 Subfamily D Member 6 (CYP2D6) small molecule antagonists: luciferase reporter qHTS assay (AID 1671196); note: nearly all actives have a fitted effect of over 50% in size; note: potency is the fitted concentration of half-maximal effect
Chain of Cytochrome P450 2D6 (Homo sapiens) (P10635 whole entry, looked up): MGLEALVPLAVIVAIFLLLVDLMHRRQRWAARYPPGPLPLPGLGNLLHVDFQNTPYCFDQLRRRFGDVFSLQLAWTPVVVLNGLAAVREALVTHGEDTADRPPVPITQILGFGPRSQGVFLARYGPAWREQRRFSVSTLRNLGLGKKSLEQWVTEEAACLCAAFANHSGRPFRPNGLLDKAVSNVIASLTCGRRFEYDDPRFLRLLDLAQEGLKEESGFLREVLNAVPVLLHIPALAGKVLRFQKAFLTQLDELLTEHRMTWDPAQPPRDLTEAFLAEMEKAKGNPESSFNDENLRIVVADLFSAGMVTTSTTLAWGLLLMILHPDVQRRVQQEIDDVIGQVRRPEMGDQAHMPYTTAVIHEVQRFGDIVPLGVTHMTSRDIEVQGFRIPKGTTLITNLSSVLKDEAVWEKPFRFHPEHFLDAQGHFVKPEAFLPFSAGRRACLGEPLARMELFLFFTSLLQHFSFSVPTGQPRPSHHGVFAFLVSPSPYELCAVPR
Procedure, shortened: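 Room-temperature luminescent CYP2D6 activity assay: compound preincubated 10 min with enzyme–substrate mix, NADPH-initiated reaction 1 h, detection reagent 20 min before reading.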

[17] = molecular target: Cytochrome P450 2C19 (Homo sapiens) (UniProt P33261); test: Cytochrome P450 Family 2 Subfamily C Member 19 (CYP2C19) small molecule antagonists: luciferase reporter qHTS assay (AID 1671197); note: nearly all actives have a fitted effect of over 65% in size; note: potency is the fitted concentration of half-maximal effect
Chain of Cytochrome P450 2C19 (Homo sapiens) (P33261 whole entry, looked up): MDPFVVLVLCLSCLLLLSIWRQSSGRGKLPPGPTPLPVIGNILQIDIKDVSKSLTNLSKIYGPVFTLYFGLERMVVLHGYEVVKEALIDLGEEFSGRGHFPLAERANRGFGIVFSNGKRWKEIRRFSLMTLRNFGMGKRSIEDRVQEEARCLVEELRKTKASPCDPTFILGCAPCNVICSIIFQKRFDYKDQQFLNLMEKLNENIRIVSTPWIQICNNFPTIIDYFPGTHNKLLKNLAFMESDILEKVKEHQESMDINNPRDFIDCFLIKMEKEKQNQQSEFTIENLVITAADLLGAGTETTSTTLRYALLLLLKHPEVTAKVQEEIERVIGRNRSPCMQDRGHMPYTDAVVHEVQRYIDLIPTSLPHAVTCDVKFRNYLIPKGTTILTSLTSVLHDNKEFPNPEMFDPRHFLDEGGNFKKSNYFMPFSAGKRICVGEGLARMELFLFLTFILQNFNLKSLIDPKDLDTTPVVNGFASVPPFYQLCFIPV
Procedure, shortened: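 Compounds were tested on CYP2C19 activity via proluciferin conversion to luciferin. The 37C, 1 h reaction followed NADPH addition; detection reagent stopped it.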

Cc1c(C)c2c(c(C)c1O)CC[C@@](C)(CCC[C@H](C)CCC[C@H](C)CCCC(C)C)O2
Potency [1]: inactive
Potency [2]: inactive
Potency [3]: inactive
Potency [4]: inactive
Potency [5]: inactive
Potency [6]: inactive
Potency [7]: inactive
Potency [8]: inactive
outcome [9]: inactive
Potency [10]: inactive
Potency [11]: inactive
Potency [12]: inactive
Potency [13]: inactive
Potency [14]: inactive
Potency [15]: inactive
Potency [16]: inactive

C#Cc1ccc(-c2ccccc2F)cc1
Potency [1]: inactive
Potency [2]: inactive
Potency [3]: inactive
Potency [4]: inactive
Potency [5]: inactive
Potency [6]: inactive
Potency [7]: inactive
Potency [8]: inactive
outcome [9]: inactive
Potency [10]: inactive
Potency [11]: inactive
Potency [12]: inactive
Potency [13]: inactive
Potency [14]: inactive
Potency [15]: inactive
Potency [16]: inactive
Potency [17]: 7.76 µM (active)

Cc1cccc2cccnc12
Potency [1]: inactive
Potency [2]: inactive
Potency [3]: inactive
Potency [4]: inactive
Potency [5]: inactive
Potency [6]: inactive
Potency [7]: inactive
Potency [8]: inactive
outcome [9]: inactive
Potency [10]: inactive
Potency [11]: inactive
Potency [12]: inactive
Potency [13]: inactive
Potency [14]: inactive
Potency [15]: inactive
Potency [16]: inactive
Potency [17]: 70.5 µM (active)

CCC(=O)C(=O)CC
Potency [1]: inactive
Potency [2]: inactive
Potency [3]: inactive
Potency [4]: inactive
Potency [5]: inactive
Potency [6]: inactive
Potency [7]: inactive
Potency [8]: inactive
outcome [9]: inactive
Potency [10]: inactive
Potency [11]: inactive
Potency [12]: inactive
Potency [13]: inactive
Potency [14]: inactive
Potency [15]: 18 µM (active)
Potency [16]: inactive
Potency [17]: 41.6 µM (active)

CC[N+](CC)(CC)CCOC(=O)C(C1CCCC1)C1CCCC1
Potency [1]: inactive
Potency [2]: inactive
Potency [3]: inactive
Potency [4]: inactive
Potency [5]: inactive
Potency [6]: inactive
Potency [7]: inactive
Potency [8]: inactive
outcome [9]: inactive
Potency [10]: inactive
Potency [11]: inactive
Potency [12]: inactive
Potency [13]: inactive
Potency [14]: inactive
Potency [15]: inactive
Potency [16]: 1.95 µM (active)

O=[N+]([O-])c1cccc(C(F)(F)F)c1
Potency [1]: inactive
Potency [2]: inactive
Potency [3]: inactive
Potency [4]: inactive
Potency [5]: inactive
Potency [6]: inactive
Potency [7]: inactive
Potency [8]: inactive
outcome [9]: inactive
Potency [10]: inactive
Potency [11]: inactive
Potency [12]: inactive
Potency [13]: inactive
Potency [14]: inactive
Potency [15]: inactive
Potency [16]: inactive
Potency [17]: inactive

CCCC[P+](C)(CCCC)CCCC
Potency [1]: inactive
Potency [2]: inactive
Potency [3]: inactive
Potency [4]: inactive
Potency [5]: inactive
Potency [6]: inactive
Potency [7]: inactive
Potency [8]: inactive
outcome [9]: inactive
Potency [10]: inactive
Potency [11]: inactive
Potency [12]: inactive
Potency [13]: inactive
Potency [14]: inactive
Potency [15]: 61.9 µM (active)
Potency [16]: 0.203 µM (active)
Potency [17]: inactive

CC1(C)CCC[C@]2(C)[C@H]3CCO[C@]3(C)CC[C@@H]12
Potency [1]: inactive
Potency [2]: inactive
Potency [3]: inactive
Potency [4]: inactive
Potency [5]: inactive
Potency [6]: inactive
Potency [7]: inactive
Potency [8]: inactive
outcome [9]: inactive
Potency [10]: inactive
Potency [11]: inactive
Potency [12]: inactive
Potency [13]: inactive
Potency [14]: inactive
Potency [15]: inactive
Potency [16]: inactive
Potency [17]: inactive

ClCCl
Potency [1]: inactive
Potency [2]: inactive
Potency [3]: inactive
Potency [4]: inactive
Potency [5]: inactive
Potency [6]: inactive
Potency [7]: inactive
Potency [8]: inactive
outcome [9]: inactive
Potency [10]: inactive
Potency [11]: inactive
Potency [12]: inactive
Potency [13]: inactive
Potency [14]: inactive
Potency [15]: inactive
Potency [16]: inactive

O=C1C(c2[nH]c3ccc(S(=O)(=O)O)cc3c2O)=Nc2ccc(S(=O)(=O)O)cc21
Potency [1]: inactive
Potency [2]: inactive
Potency [3]: inactive
Potency [4]: inactive
Potency [5]: inactive
Potency [6]: inactive
Potency [7]: inactive
Potency [8]: inactive
outcome [9]: inactive
Potency [10]: inactive
Potency [11]: inactive
Potency [12]: inactive
Potency [13]: inactive
Potency [14]: inactive
Potency [15]: inactive
Potency [16]: 63.3 µM (active)
Potency [17]: 79.6 µM (active)

c1ccsc1
Potency [1]: inactive
Potency [2]: inactive
Potency [3]: inactive
Potency [4]: inactive
Potency [5]: inactive
Potency [6]: inactive
Potency [7]: inactive
Potency [8]: inactive
outcome [9]: inactive
Potency [10]: inactive
Potency [11]: inactive
Potency [12]: inactive
Potency [13]: inactive
Potency [14]: inactive
Potency [15]: inactive
Potency [16]: inactive

C=Cc1ccccc1C=C
Potency [1]: inactive
Potency [2]: inactive
Potency [3]: inactive
Potency [4]: inactive
Potency [5]: inactive
Potency [6]: inactive
Potency [7]: inactive
Potency [8]: inactive
outcome [9]: inactive
Potency [10]: inactive
Potency [11]: inactive
Potency [12]: inactive
Potency [13]: inactive
Potency [14]: inactive
Potency [15]: 109 µM (active)
Potency [16]: 79.4 µM (active)
Potency [17]: inactive

CCCc1ccc(OCC(=O)N2CCN(C(=O)COc3ccc(CCC)cc3OC)CC2)c(OC)c1
Potency [1]: inactive
Potency [2]: inactive
Potency [3]: inactive
Potency [4]: inactive
Potency [5]: inactive
Potency [6]: inactive
Potency [7]: inactive
Potency [8]: inactive
outcome [9]: inactive
Potency [10]: inactive
Potency [11]: inactive
Potency [12]: inactive
Potency [13]: inactive
Potency [14]: inactive
Potency [15]: 4.22 µM (active)
Potency [16]: inactive
Potency [17]: 3.47 µM (active)

OCC(F)(F)F
Potency [1]: inactive
Potency [2]: inactive
Potency [3]: inactive
Potency [4]: inactive
Potency [5]: inactive
Potency [6]: inactive
Potency [7]: inactive
Potency [8]: inactive
outcome [9]: inactive
Potency [10]: inactive
Potency [11]: inactive
Potency [12]: inactive
Potency [13]: inactive
Potency [14]: inactive
Potency [15]: inactive
Potency [16]: inactive
Potency [17]: 74.8 µM (active)

CC1(C)CC(O)CC(C)(C)N1
Potency [1]: inactive
Potency [2]: inactive
Potency [3]: inactive
Potency [4]: inactive
Potency [5]: inactive
Potency [6]: inactive
Potency [7]: inactive
Potency [8]: inactive
outcome [9]: inactive
Potency [10]: inactive
Potency [11]: inactive
Potency [12]: inactive
Potency [13]: inactive
Potency [14]: inactive
Potency [15]: 55.5 µM (active)
Potency [16]: inactive
Potency [17]: inactive
